Numbering of substitutions follows the chain as printed.
Columns and labels:
Experiment in all cases: PBM; 200 nM protein, PBS
Conditions in all cases: dsDNA, one strand shown
SHOX [1] = target: SHOX (Homo sapiens, UniProt O15266 103-189)
SIX6 [2] = target: T1, SIX6 (Homo sapiens, UniProt O95475 114-200, L167I)
T1 sequence: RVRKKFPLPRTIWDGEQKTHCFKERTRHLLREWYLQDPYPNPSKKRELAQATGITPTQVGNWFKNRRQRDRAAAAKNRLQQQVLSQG

SIX6 [3] = target: T2, SIX6 (Homo sapiens, UniProt O95475 114-200, L143V)
T2 sequence: T1 sequence with L30V, I54L

HOXA7 [4] = target: HOXA7 (Homo sapiens, UniProt P31268 116-202)
Chain of HOXA7 (Homo sapiens, UniProt P31268 116-202) (P31268 116-202): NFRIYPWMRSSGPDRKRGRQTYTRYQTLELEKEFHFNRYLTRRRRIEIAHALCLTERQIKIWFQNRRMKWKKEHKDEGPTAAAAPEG

SIX6 [5] = target: T3, SIX6 (Homo sapiens, UniProt O95475 114-200, H141N)
T3 sequence: T1 sequence with H28N, I54L

SIX6 [6] = target: T4, SIX6 (Homo sapiens, UniProt O95475 114-200, T165P)
T4 sequence: T1 sequence with T52P, I54L

SIX6 [7] = target: T5, SIX6 (Homo sapiens, UniProt O95475 114-200, L167M)
T5 sequence: T1 sequence with I54M

SIX6 [8] = target: T6, SIX6 (Homo sapiens, UniProt O95475 114-200, L143M)
T6 sequence: T1 sequence with L30M, I54L

SIX6 [9] = target: T7, SIX6 (Homo sapiens, UniProt O95475 114-200, L143I)
T7 sequence: T1 sequence with L30I, I54L

SIX6 [10] = target: T8, SIX6 (Homo sapiens, UniProt O95475 114-200, T165G)
T8 sequence: T1 sequence with T52G, I54L

SIX6 [11] = target: T9, SIX6 (Homo sapiens, UniProt O95475 114-200, T139Q)
T9 sequence: T1 sequence with T26Q, I54L

ALX3 [12] = target: ALX3 (Homo sapiens, UniProt O95076 139-225, N203Q)
Chain of ALX3 (Homo sapiens, UniProt O95076 139-225, N203Q) (O95076 139-225 N203Q): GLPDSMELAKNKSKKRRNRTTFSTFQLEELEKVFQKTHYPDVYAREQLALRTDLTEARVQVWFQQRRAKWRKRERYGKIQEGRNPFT

HOXD13 [13] = target: HOXD13 (Homo sapiens, UniProt P35453 263-343, T313R)
Chain of HOXD13 (Homo sapiens, UniProt P35453 263-343, T313R) (P35453 263-343 T313R): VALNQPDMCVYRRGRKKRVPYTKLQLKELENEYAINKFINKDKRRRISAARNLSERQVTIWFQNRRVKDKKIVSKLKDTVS

SIX6 [14] = target: T10, SIX6 (Homo sapiens, UniProt O95475 114-200, T165A)
T10 sequence: T1 sequence with T52A, I54L

SHOX [15] = target: SHOX (Homo sapiens, UniProt O15266 103-189, R173C)
Chain of SHOX (Homo sapiens, UniProt O15266 103-189, R173C) (O15266 103-189 R173C): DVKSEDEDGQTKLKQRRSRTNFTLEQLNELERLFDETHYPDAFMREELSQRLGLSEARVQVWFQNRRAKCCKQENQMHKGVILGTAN

HOXD13 [16] = target: HOXD13 (Homo sapiens, UniProt P35453 263-343)
Chain of HOXD13 (Homo sapiens, UniProt P35453 263-343) (P35453 263-343): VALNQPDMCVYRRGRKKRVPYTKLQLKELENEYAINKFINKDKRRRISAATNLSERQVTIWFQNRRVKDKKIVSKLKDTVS

SIX6 [17] = target: T11, SIX6 (Homo sapiens, UniProt O95475 114-200, L167V)
T11 sequence: T1 sequence with I54V

ALX3 [18] = target: ALX3 (Homo sapiens, UniProt O95076 139-225)
Chain of ALX3 (Homo sapiens, UniProt O95076 139-225) (O95076 139-225): as the sequence (O95076 139-225 N203Q) above, with Q65N counted along it

SIX6 [19] = target: T12, SIX6 (Homo sapiens, UniProt O95475 114-200)
T12 sequence: T1 sequence with I54L

ALX3 [20] = target: ALX3 (Homo sapiens, UniProt O95076 139-225, L168Q)
Chain of ALX3 (Homo sapiens, UniProt O95076 139-225, L168Q) (O95076 139-225 L168Q): as the sequence (O95076 139-225 N203Q) above, with L30Q, Q65N counted along it

SIX6 [21] = target: T13, SIX6 (Homo sapiens, UniProt O95475 114-200, T165I)
T13 sequence: T1 sequence with T52I, I54L

HOXD13 [22] = target: HOXD13 (Homo sapiens, UniProt P35453 263-343, T313A)
Chain of HOXD13 (Homo sapiens, UniProt P35453 263-343, T313A) (P35453 263-343 T313A): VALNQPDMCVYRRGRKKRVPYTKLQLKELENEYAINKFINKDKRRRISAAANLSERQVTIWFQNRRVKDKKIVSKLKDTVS

ALX3 [23] = target: ALX3 (Homo sapiens, UniProt O95076 139-225, L168V)
Chain of ALX3 (Homo sapiens, UniProt O95076 139-225, L168V) (O95076 139-225 L168V): as the sequence (O95076 139-225 N203Q) above, with L30V, Q65N counted along it

HOXA7 [24] = target: HOXA7 (Homo sapiens, UniProt P31268 116-202, W177C)
Chain of HOXA7 (Homo sapiens, UniProt P31268 116-202, W177C) (P31268 116-202 W177C): as the sequence (P31268 116-202) above, with W62C counted along it

ALX3 [25] = target: ALX3 (Homo sapiens, UniProt O95076 139-225, N203S)
Chain of ALX3 (Homo sapiens, UniProt O95076 139-225, N203S) (O95076 139-225 N203S): as the sequence (O95076 139-225 N203Q) above, with Q65S counted along it

HOXA2 [26] = target: HOXA2 (Homo sapiens, UniProt O43364 129-215, R185T)
Chain of HOXA2 (Homo sapiens, UniProt O43364 129-215, R185T) (O43364 129-215 R185T): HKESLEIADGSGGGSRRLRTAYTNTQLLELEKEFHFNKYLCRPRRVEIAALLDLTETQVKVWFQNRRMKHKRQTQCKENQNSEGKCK

MSX2 [27] = target: MSX2 (Homo sapiens, UniProt P35548 130-214, R199I)
Chain of MSX2 (Homo sapiens, UniProt P35548 130-214, R199I) (P35548 130-214 R199I): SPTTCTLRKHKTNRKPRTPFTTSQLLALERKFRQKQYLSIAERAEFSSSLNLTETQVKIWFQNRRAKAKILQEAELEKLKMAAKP

HOXA2 [28] = target: HOXA2 (Homo sapiens, UniProt O43364 129-215, R185K)
Chain of HOXA2 (Homo sapiens, UniProt O43364 129-215, R185K) (O43364 129-215 R185K): as the sequence (O43364 129-215 R185T) above, with T57K counted along it

MSX2 [29] = target: MSX2 (Homo sapiens, UniProt P35548 130-214)
Chain of MSX2 (Homo sapiens, UniProt P35548 130-214) (P35548 130-214): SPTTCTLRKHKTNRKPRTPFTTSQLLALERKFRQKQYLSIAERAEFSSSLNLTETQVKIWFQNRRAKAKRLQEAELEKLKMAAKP

MSX2 [30] = target: MSX2 (Homo sapiens, UniProt P35548 130-214, F161Y)
Chain of MSX2 (Homo sapiens, UniProt P35548 130-214, F161Y) (P35548 130-214 F161Y): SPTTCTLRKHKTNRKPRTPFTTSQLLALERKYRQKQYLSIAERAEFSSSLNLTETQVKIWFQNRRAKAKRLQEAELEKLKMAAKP

HOXA2 [31] = target: HOXA2 (Homo sapiens, UniProt O43364 129-215, Y150S)
Chain of HOXA2 (Homo sapiens, UniProt O43364 129-215, Y150S) (O43364 129-215 Y150S): as the sequence (O43364 129-215 R185T) above, with Y22S, T57R counted along it

HOXA2 [32] = target: HOXA2 (Homo sapiens, UniProt O43364 129-215)
Chain of HOXA2 (Homo sapiens, UniProt O43364 129-215) (O43364 129-215): as the sequence (O43364 129-215 R185T) above, with T57R counted along it

Chain of SHOX (Homo sapiens, UniProt O15266 103-189) (O15266 103-189): as the sequence (O15266 103-189 R173C) above, with C71R counted along it

CCTCTCCG
binding signal (SHOX [1]): 6.97 upbm affinity estimate (log intensity, higher = more binding, comparable within an allelic series) | binding signal (SIX6 [2]): 8.93 upbm affinity estimate (log intensity, higher = more binding, comparable within an allelic series) | binding signal (SIX6 [3]): 8.82 upbm affinity estimate (log intensity, higher = more binding, comparable within an allelic series) | binding signal (HOXA7 [4]): 8.27 upbm affinity estimate (log intensity, higher = more binding, comparable within an allelic series) | binding signal (SIX6 [5]): 8.83 upbm affinity estimate (log intensity, higher = more binding, comparable within an allelic series) | binding signal (SIX6 [6]): 8.87 upbm affinity estimate (log intensity, higher = more binding, comparable within an allelic series) | binding signal (SIX6 [7]): 8.89 upbm affinity estimate (log intensity, higher = more binding, comparable within an allelic series) | binding signal (SIX6 [8]): 8.93 upbm affinity estimate (log intensity, higher = more binding, comparable within an allelic series) | binding signal (SIX6 [9]): 8.91 upbm affinity estimate (log intensity, higher = more binding, comparable within an allelic series) | binding signal (SIX6 [10]): 8.85 upbm affinity estimate (log intensity, higher = more binding, comparable within an allelic series) | binding signal (SIX6 [11]): 8.89 upbm affinity estimate (log intensity, higher = more binding, comparable within an allelic series) | binding signal (ALX3 [12]): 7.63 upbm affinity estimate (log intensity, higher = more binding, comparable within an allelic series) | binding signal (HOXD13 [13]): 9.4 upbm affinity estimate (log intensity, higher = more binding, comparable within an allelic series) | binding signal (SIX6 [14]): 8.98 upbm affinity estimate (log intensity, higher = more binding, comparable within an allelic series) | binding signal (SHOX [15]): 7.06 upbm affinity estimate (log intensity, higher = more binding, comparable within an allelic series) | binding signal (HOXD13 [16]): 9.42 upbm affinity estimate (log intensity, higher = more binding, comparable within an allelic series) | binding signal (SIX6 [17]): 8.9 upbm affinity estimate (log intensity, higher = more binding, comparable within an allelic series) | binding signal (ALX3 [18]): 7.51 upbm affinity estimate (log intensity, higher = more binding, comparable within an allelic series) | binding signal (SIX6 [19]): 8.77 upbm affinity estimate (log intensity, higher = more binding, comparable within an allelic series) | binding signal (ALX3 [20]): 7.69 upbm affinity estimate (log intensity, higher = more binding, comparable within an allelic series) | binding signal (SIX6 [21]): 8.86 upbm affinity estimate (log intensity, higher = more binding, comparable within an allelic series) | binding signal (HOXD13 [22]): 9.42 upbm affinity estimate (log intensity, higher = more binding, comparable within an allelic series) | binding signal (ALX3 [23]): 7.6 upbm affinity estimate (log intensity, higher = more binding, comparable within an allelic series) | binding signal (HOXA7 [24]): 8.41 upbm affinity estimate (log intensity, higher = more binding, comparable within an allelic series) | binding signal (ALX3 [25]): 7.61 upbm affinity estimate (log intensity, higher = more binding, comparable within an allelic series)

GGAGCGGA
binding signal (SHOX [1]): 7.25 upbm affinity estimate (log intensity, higher = more binding, comparable within an allelic series) | binding signal (SIX6 [2]): 9.19 upbm affinity estimate (log intensity, higher = more binding, comparable within an allelic series) | binding signal (SIX6 [3]): 8.94 upbm affinity estimate (log intensity, higher = more binding, comparable within an allelic series) | binding signal (SIX6 [5]): 9.15 upbm affinity estimate (log intensity, higher = more binding, comparable within an allelic series) | binding signal (SIX6 [6]): 8.85 upbm affinity estimate (log intensity, higher = more binding, comparable within an allelic series) | binding signal (SIX6 [7]): 9.13 upbm affinity estimate (log intensity, higher = more binding, comparable within an allelic series) | binding signal (SIX6 [8]): 9.14 upbm affinity estimate (log intensity, higher = more binding, comparable within an allelic series) | binding signal (SIX6 [9]): 9.05 upbm affinity estimate (log intensity, higher = more binding, comparable within an allelic series) | binding signal (SIX6 [10]): 9.13 upbm affinity estimate (log intensity, higher = more binding, comparable within an allelic series) | binding signal (HOXA2 [26]): 7.31 upbm affinity estimate (log intensity, higher = more binding, comparable within an allelic series) | binding signal (SIX6 [11]): 9.15 upbm affinity estimate (log intensity, higher = more binding, comparable within an allelic series) | binding signal (MSX2 [27]): 9.51 upbm affinity estimate (log intensity, higher = more binding, comparable within an allelic series) | binding signal (SIX6 [14]): 9.08 upbm affinity estimate (log intensity, higher = more binding, comparable within an allelic series) | binding signal (SHOX [15]): 7.2 upbm affinity estimate (log intensity, higher = more binding, comparable within an allelic series) | binding signal (HOXA2 [28]): 10.3 upbm affinity estimate (log intensity, higher = more binding, comparable within an allelic series) | binding signal (MSX2 [29]): 9.6 upbm affinity estimate (log intensity, higher = more binding, comparable within an allelic series) | binding signal (SIX6 [17]): 9.14 upbm affinity estimate (log intensity, higher = more binding, comparable within an allelic series) | binding signal (SIX6 [19]): 9.16 upbm affinity estimate (log intensity, higher = more binding, comparable within an allelic series) | binding signal (SIX6 [21]): 9.13 upbm affinity estimate (log intensity, higher = more binding, comparable within an allelic series) | binding signal (MSX2 [30]): 9.62 upbm affinity estimate (log intensity, higher = more binding, comparable within an allelic series) | binding signal (HOXA2 [31]): 10.5 upbm affinity estimate (log intensity, higher = more binding, comparable within an allelic series) | binding signal (HOXA2 [32]): 7.46 upbm affinity estimate (log intensity, higher = more binding, comparable within an allelic series)

AATTTCGA
binding signal (SHOX [1]): 8.68 upbm affinity estimate (log intensity, higher = more binding, comparable within an allelic series)

— article PMC11006913
